Rows were chosen to be rich in hits. Some 12% of all compounds tested hit in one or more screens of this group.
HP1b chromo inh – HTS for Inhibitors of HP1-beta Chromodomain Interactions with Methylated Histone Tails; Potency, µM (top dose mostly 114 µM), hits mostly inhibitors; AlphaScreen HP1-beta / biotin-H3K9me3 peptide binding; 390,000 compounds, 0.56% hits; Chromobox protein homolog 1 (Homo sapiens), P83916; further: nearly all actives have a fitted effect of over 70% in size
Target sequence (P83916 whole entry, looked up): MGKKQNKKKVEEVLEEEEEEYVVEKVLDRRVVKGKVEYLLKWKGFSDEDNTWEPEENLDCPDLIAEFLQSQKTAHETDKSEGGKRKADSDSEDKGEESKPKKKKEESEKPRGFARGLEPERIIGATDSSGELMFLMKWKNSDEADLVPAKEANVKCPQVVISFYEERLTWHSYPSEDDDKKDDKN
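HP1-beta protein (50 nM final) preincubated 30 min at room temperature with biotinylated H3(1-18)K9me3 peptide (50 nM) in PBS pH 7.4, 0.01% Tween-20, then compound added for 30 min. AlphaScreen streptavidin donor/nickel chelate acceptor beads (10 ug/mL final), 30 min dark, luminescence read.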
Sfp inh – qHTS Assay for Inhibitors of Bacillus subtilis Sfp phosphopantetheinyl transferase (PPTase); Biochemical Sfp PPTase activity, qHTS; Potency, µM, most hits filed as inhibitors; AID 1490, 2009; 310,000 compounds, 3.5% hits; 4'-phosphopantetheinyl transferase ffp (Bacillus subtilis), Q9F4F7;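 further: the enzyme is Sfp with the accession as filed and its product quenches rhodamine fluorescence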
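Sfp 15 nM + cpd, 15 min RT; start w/ rhodamine-CoA 5 uM, BHQ-2-YbbR 12.5 uM (final); 50 mM Hepes pH 7.6, 10 mM MgCl2, 0.01% NP-40, 0.01% BSA; read 525/598 nm at 0 and 30 min.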
G9a inh – qHTS Assay for Inhibitors of Histone Lysine Methyltransferase G9a; G9a H3K9 monomethylation, AlphaScreen, 2 h; Potency, µM (top dose mostly 102 µM), actives largely listed as inhibitors; 350,000 compounds, 8.8% hits; AID 504332, 2011; further: nearly all actives have a fitted effect of over 75% in size
Target sequence (Q96KQ7 913-1193 limits assumed): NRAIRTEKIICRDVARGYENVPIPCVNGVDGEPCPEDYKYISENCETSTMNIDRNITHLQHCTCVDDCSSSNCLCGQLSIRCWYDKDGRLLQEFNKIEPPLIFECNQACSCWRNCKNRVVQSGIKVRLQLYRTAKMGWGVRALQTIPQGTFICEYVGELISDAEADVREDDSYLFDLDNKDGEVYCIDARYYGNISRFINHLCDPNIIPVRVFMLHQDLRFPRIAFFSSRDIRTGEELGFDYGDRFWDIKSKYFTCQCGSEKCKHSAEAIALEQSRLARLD
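Chemiluminescent proximity detection of H3K9 monomethylation, read after 10 min bead incubation in the dark. Reaction: 20 nM G9a, 500 nM biotin-H3K9 peptide, 20 uM SAM cofactor, 2 h, room temperature, following 15 min enzyme-compound preincubation.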
TDP1 block – qHTS Assay for Inhibitors of Tyrosyl-DNA Phosphodiesterase (TDP1) | Potency, µM (titrated, usually from 130 µM), usual class: inhibitors | 350,000 compounds, 0.28% hits | recombinant TDP1, AlphaScreen DNA substrate cleavage | Tyrosyl-DNA phosphodiesterase 1 (Homo sapiens), Q9NUW8; further: nearly all actives have a fitted effect of over 40% in size
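Recombinant E. coli-expressed Tdp1 (1 nM) preincubated with compound 15 min at RT, then 5'-biotin/3'-phosphotyrosine-FITC DNA substrate (15 nM) added for 5 min. AlphaScreen beads (10 ug/ml) added, 10 min RT; tyrosine-FITC cleavage read as signal loss.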
JMJD2A Tudor inh – qHTS Assay for Inhibitors of JMJD2A-Tudor Domain; Lysine-specific demethylase 4A (Homo sapiens), O75164; AlphaScreen JMJD2A-Tudor / H3K4me3 peptide binding; Potency, µM (highest dose often 114 µM), usual class: inhibitors; 390,000 compounds, 4.4% hits; AID 504339, 2011; further: nearly all actives have a fitted effect of over 50% in size
BAZ2B inh – qHTS Assay for Inhibitors of BAZ2B | Bromodomain adjacent to zinc finger domain protein 2B (Homo sapiens), Q9UIF8 | AlphaScreen BAZ2B-H3K14Ac peptide displacement | Potency, µM (doses to about 114 µM), actives largely listed as inhibitors | 360,000 compounds, 4.4% hits; further: nearly all actives have a fitted effect of over 60% in size
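Compounds, titrated to a top concentration of 110 uM, were incubated 30 min at room temperature with preformed BAZ2B/acetyl-K14 H3 peptide complex (50 nM each). Proximity signal was measured by AlphaScreen after 20 min with beads.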
A number is an active result; – = inactive; ? = inconclusive; · = no result given; [ ] = remark or other dose. The call rests on the fitted dose curve; in most records, active means well fitted curve in the direction sought with a large enough effect; inconclusive means small, poorly fitted or top-dose-only effect, or another doubt; inactive means no such curve, though single readings can be large; an effect the other way counts as inactive or inconclusive.

SMILES | HP1b chromo inh | Sfp inh | G9a inh | TDP1 block | JMJD2A Tudor inh | BAZ2B inh
COc1ccc(N2CCN(Cc3nc(N)nc(Nc4ccccc4OC)n3)CC2)cc1 | – | – | 39.8µM | – | 56.2µM | 28.2µM
CC(C)(C)c1cc(/C=N/O)cc(C(C)(C)C)c1O | – | – | – | – | – | –
COc1cccc2c1Oc1ncccc1N(C(=O)CCC(=O)NCc1cccc(C)c1)C2 | – | – | – | – | ? | –
O=C1NC2(CCCCC2)C(=O)N1CC(=O)N(Cc1ccccc1)c1ccccc1 | – | – | – | – | – | –
Cc1cc(N/N=C/c2ccc(O)cc2)nc(NS(=O)(=O)c2ccccc2)n1 | 70.8µM | – | ? | 15.8µM | 56.2µM | 79.4µM
Cc1cc(C(C)(C)C)ccc1OCCN(C)C | ? | – | 8.91µM | – | 7.94µM | 28.2µM
O=C1CCCCCN1CP(=O)(O)CCc1ccccc1 | – | – | – | – | – | –
COc1ccc(C(=O)Nc2nnc(C(F)(F)F)s2)cc1 | ? | – | – | – | 56µM | –
COc1cc(/C=N\NC(=O)CNC(=O)C(c2ccccc2)c2ccccc2)ccc1O | – | – | – | – | – | –
Cc1ccc(S(=O)(=O)N2CCN(C(=O)CSc3nccn3C)CC2)cc1 | – | – | – | – | – | –
COc1cc(C2C3CN(C)CC=C3C(C#N)=C(N)C2(C#N)C#N)ccc1OC(C)C (stereo not drawn) | – | – | ? | – | – | –
Cc1cccc(N2CC(C(=O)Nc3ccc(S(=O)(=O)NCC4CCCO4)cc3)CC2=O)c1C (stereo not drawn) | – | – | – | – | – | –
N#Cc1ccc(C(=O)N2CCN(S(=O)(=O)c3ccc(Cl)s3)CC2)cc1 | – | · | –[12.7 µM] | – | – | –
CC1=C(CCC(=O)O)c2cc3nc(cc4[nH]c(cc5[nH]c(cc1n2)c(C)c5C(C)O)c(C)c4C(C)O)C(C)=C3CCC(=O)O (stereo not drawn) | · | – | · | 16µM | · | ·
Cc1cc(C)nc(SCC(=O)NC2=NC(=O)C(C)S2)n1 (stereo not drawn) | – | 22.4µM | 17.8µM | – | ? | –
CCCCCC#CCC#CCC#CCC#CCCCC(=O)O | · | – | 10µM | – | · | 3.98µM
COCC(=O)N1CCC2(CC1)CCN(c1ccncc1)CC2 | · | – | –[12.7 µM] | · | · | ·
O=C(Oc1oc(-c2ccco2)nc1C=Nc1ccccc1)c1ccco1 | – | 11µM | ? | – | – | –
O=C(NCCc1ccccc1F)C1CC(=O)N(c2cccc(C(F)(F)F)c2)C1 (stereo not drawn) | – | · | · | · | – | ·
COc1ccccc1OCc1cc(C(=O)NCc2ccc(N3CCCC3=O)cc2)no1 | – | – | – | – | – | –
CC(=O)N1CCC2(CC1)CCN(c1ccc(-c3ccccc3)cc1)CC2 | · | 56.2µM | –[12.7 µM] | · | · | ·
Cc1ccc2[nH]c(=O)c3cc(C(=O)NC(C)C)sc3c2c1 | – | – | – | · | 31.6µM | –
CC(C)(C)c1ccc(NS(=O)(=O)c2ccc(N)cc2)cc1 | – | – | ? | – | – | –
O=C(O)CC(C(=O)O)c1ccc(OCCCCOc2ccc(C(CC(=O)O)C(=O)O)cc2)cc1 (stereo not drawn) | – | – | 79µM | 28µM | ? | –
COc1ccc(-c2csc(NS(=O)(=O)c3ccc([N+](=O)[O-])cc3)n2)cc1 | – | – | ? | – | ? | 35µM
SMILES | HP1b chromo inh | Sfp inh | G9a inh | TDP1 block | JMJD2A Tudor inh | BAZ2B inh
COc1cc2nc(NC(=O)c3ccc(F)cc3Cl)sc(=O)c2cc1OC | – | – | 35µM | · | – | –
COc1ccccc1/C=C(/C(=O)NCCCn1ccnc1)c1ccccc1 | – | – | – | – | – | ?
C=CCn1c(-c2csc(-c3ccc(Cl)cc3)n2)n[nH]c1=S | – | – | ? | – | – | –
CCC(c1nnnn1C(C)(C)C)N(Cc1ccco1)Cc1cc2cccc(C)c2[nH]c1=O (stereo not drawn) | – | 56µM | ? | – | – | ?
CC1Cn2c(nnc2-c2ccccc2O)S1 (stereo not drawn) | – | – | 8.9µM | – | ? | ?
Cc1nc2c(-c3ccc(F)cc3)c(C)nn2c(C)c1CCC(=O)NCc1ccc(Cl)cc1 | – | · | – | – | – | –
COC(=O)c1cc2oc3ccccc3c2n1Cc1ccccn1 | – | 39.8µM | – | – | – | –
O=C(CCCN1C(=O)c2cccc3cccc(c23)C1=O)N1CCN(c2ccc(F)cc2)CC1 | – | – | ? | – | – | –
Nc1ccc2ncccc2c1N | – | 6.31µM | – | – | – | ?
COC(=O)NC(/C(C(=O)OC)=C(\C)NCc1ccccc1)c1ccc2ccccc2c1 (stereo not drawn) | · | – | · | –[21 µM] | · | ·
CCOc1ccc(NC(=O)CSC2=Nc3ccccc3C3=NC(CC(=O)NCc4ccc5c(c4)OCO5)C(=O)N23)cc1 (stereo not drawn) | – | · | – | – | – | –
CCCCn1c(=O)[nH]c(=O)c2c1nc(-c1cc(Br)c(OCC)c(OC)c1)n2C | – | – | – | – | – | –
Cn1c(=O)c2cc(S(=O)(=O)NC(Cc3ccccc3)C(=O)NCc3ccco3)ccc2n(C)c1=O (stereo not drawn) | – | – | 63µM | – | – | –
Cc1ccc(/C=N/c2sc3c(c2C#N)CCC3)o1 | – | ? | 18µM | · | 45µM | ?
CC1=C(/C=C/C(C)=C/C=C/C(C)=C\CO)C(C)(C)CCC1 | · | – | 25.1µM | – | · | ·
C[C@H]1CNC(=O)C(=O)N1C[C@H](Cc1ccc(O)cc1)NC(=O)CC12CC3CC(CC(C3)C1)C2 | – | – | 70.8µM | · | – | –
O=C1C2C3C=CC(C3)C2C(=O)N1c1ccccc1 (stereo not drawn) | – | – | –[12.7 µM] | – | – | –
O=C1CCCCC1(c1ccccc1)c1ccccc1 | – | · | · | · | – | ·
Cc1ccc(NC(=O)Cn2c(=O)n(Cc3ccc4c(c3)OCO4)c(=O)c3oc4ccccc4c32)cc1C | – | · | – | – | – | ?
COc1cc(C)cc(C(=O)O)c1C1=C(O)c2cccc(O)c2C(=O)C1=O | – | – | ? | · | 79.4µM | 56.2µM

Screens deposited in PubChem BioAssay by National Center for Advancing Translational Sciences (NCATS).
